Data from the supplement of paper PMC6555819.

What was measured:
Assay in all cases: PBM binding z-score (relative to random genomic background probes); higher = stronger binding; sequences stand for … in GC…GCGATTGACAGCGTAGAATGAAGG
[1] = system: FXR:RXRa (NR concentration 270 nM, RXRa partner concentration 90 nM)
How it was run: (§1)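 Custom Agilent 4×180K protein-binding microarrays carried double-stranded probes, each with a 34-nt variable region. These regions held direct-repeat seeds, single-nucleotide variants, half-site ablations and random human genomic background sequences. Ligand-free nuclear receptor dimers were incubated on the arrays for 1 h, antibodies against each partner (one per run) detected binding, and scanned fluorescence was regression-normalized. Binding z-scores take the random background probes as reference.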

[2] = system: LXRa:RXRa (NR concentration 270 nM, RXRa partner concentration 90 nM)
How it was run: as §1

[3] = system: LXRa homodimer (NR concentration 270 nM)
How it was run: as §1

[4] = system: LXRb:RXRa (NR concentration 270 nM, RXRa partner concentration 90 nM)
How it was run: as §1

[5] = system: LXRb homodimer (NR concentration 270 nM)
How it was run: as §1

[6] = system: PPARa:RXRa (NR concentration 270 nM, RXRa partner concentration 90 nM)
How it was run: as §1

[7] = system: PPARg:RXRa (NR concentration 180 nM, RXRa partner concentration 90 nM)
How it was run: as §1

[8] = system: PPARg:RXRa 270nM:90nM, anti-RXR (NR concentration 270 nM, RXRa partner concentration 90 nM)
How it was run: as §1

[9] = system: PPARg:RXRa 30nM:10nM, anti-RXR (NR concentration 30 nM, RXRa partner concentration 10 nM)
How it was run: as §1

[10] = system: PPARg:RXRa 90nM:30nM, anti-RXR (NR concentration 90 nM, RXRa partner concentration 30 nM)
How it was run: as §1

[11] = system: PPARg:RXRa DBDmut IVT, anti-RXR (DBD mutation: RXRa K156A/R161A, NR concentration 270 nM, RXRa partner concentration 90 nM)
How it was run: as §1

[12] = system: PPARg:RXRa IVT, anti-PPARg (NR concentration 270 nM, RXRa partner concentration 90 nM)
How it was run: as §1

[13] = system: PPARg DBDmut:RXRa IVT, anti-PPARg (DBD mutation: PPARg1 K132A/R137A, NR concentration 270 nM, RXRa partner concentration 90 nM)
How it was run: as §1

[14] = system: PPARg DBDmut IVT, anti-PPARg (DBD mutation: PPARg1 K132A/R137A, NR concentration 270 nM)
How it was run: as §1

[15] = system: PPARg homodimer (NR concentration 180 nM)
How it was run: as §1

[16] = system: PXR:RXRa (NR concentration 270 nM, RXRa partner concentration 90 nM)
How it was run: as §1

[17] = system: PXR homodimer (NR concentration 270 nM)
How it was run: as §1

[18] = system: RARa:RXR (NR concentration 270 nM, RXRa partner concentration 90 nM)
How it was run: as §1

[19] = system: RARa homodimer (NR concentration 270 nM)
How it was run: as §1

[20] = system: RARb:RXRa (NR concentration 270 nM, RXRa partner concentration 90 nM)
How it was run: as §1

Sequence | PBM binding z-score [1] | PBM binding z-score [2] | PBM binding z-score [3] | PBM binding z-score [4] | PBM binding z-score [5] | PBM binding z-score [6] | PBM binding z-score [7] | PBM binding z-score [8] | PBM binding z-score [9] | PBM binding z-score [10] | PBM binding z-score [11] | PBM binding z-score [12] | PBM binding z-score [13] | PBM binding z-score [14] | PBM binding z-score [15] | PBM binding z-score [16] | PBM binding z-score [17] | PBM binding z-score [18] | PBM binding z-score [19] | PBM binding z-score [20]
TCTATTAGTTGATTAGGGCAACCAAAACAGCGGA | 0.762 | 0.673 | 0.188 | 0.699 | 0.773 | 1.06 | 0.435 | 2.01 | 3.9 | 2.83 | 2 | 1.72 | 1.55 | 1.68 | 0.9 | 0.429 | 0.323 | 0.556 | 1.11 | 0.905
TCTCGGAGGACACGAAAGATCAGAGCTCGACATC | -0.277 | 0.0528 | -0.431 | -0.144 | -0.969 | 0.328 | 0.493 | 0.915 | 2.54 | 1.17 | 1.5 | 0.155 | -0.549 | -1.75 | -1.47 | -0.243 | -0.552 | -0.0104 | -0.742 | 1.17
ATATGTAGGTTAGCTCGGGTCATTCAGACTAGGC | 2.55 | 4.5 | 1.52 | 2.65 | 0.733 | 4.08 | 4.25 | 3.8 | 1.34 | 3.09 | 6.41 | 6.32 | 1.69 | 1.22 | 2.02 | 4.79 | 1.22 | 3.11 | 0.826 | 2.09
ACTTTCGGGTCAACGAGGTTATAGCACGCGTATA | 6.38 | 5.02 | 0.999 | 4.56 | 1.45 | 5.52 | 4.94 | 5.18 | 2.34 | 4.34 | 3.31 | 4.16 | 1.8 | 1.14 | 2.32 | 5.37 | 6.97 | 4.91 | 1.53 | 4.29
TGTCAAAGTACAAAGGTAACGTAAGTATCCACAC | 0.237 | 0.465 | -0.185 | 0.542 | -0.294 | 1.67 | 3.64 | 4.32 | 1.97 | 3.96 | -0.385 | 2.33 | 1.2 | 1.03 | 0.0149 | 0.587 | -0.194 | 1.04 | 0.713 | 1.67
ATCTCCAGGTAAAAGTTCAGTGAATCCCGAGGAT | 1.06 | 1.58 | 1.65 | 1.15 | 0.946 | 3.5 | 5.76 | 6.62 | 6.15 | 7.28 | 0.0885 | 2.31 | 1.68 | 1.01 | 1.84 | 2.4 | 1.88 | 2.14 | 1.07 | 2.6
AGAACGAGGGCACGCTGAGTTGATAGCTGAGTAG | 0.863 | 0.607 | -0.912 | 0.017 | -0.95 | 2.18 | 2.08 | 1.87 | 0.18 | 1.06 | 4.41 | 3.75 | 0.643 | 0.101 | 0.829 | 1.57 | 0.136 | 1 | -0.945 | 2.57
CGTCCAAGGTCAGAGATGTCAGTGAATGCCGAGT | 4.67 | 2.73 | 0.142 | 1.82 | -0.161 | 3.59 | 2.24 | 2.19 | 0.132 | 1.04 | 2.09 | 2.19 | -0.242 | -0.744 | 0.984 | 2.43 | 1 | 2.65 | 0.429 | 4.54
CCGACTGGGGCAGAAAGGTTACCATGCCATCCGG | 0.204 | 0.517 | -0.401 | 0.479 | -1.31 | 2.23 | 1.6 | 2.65 | 0.457 | 1.82 | 1.38 | 2.43 | -1.53 | -1.09 | 0.386 | 0.882 | -0.381 | 1.61 | -0.141 | 2
AGTATGAGGTTAAGATCAGGGAAACAGAATACAT | 1.71 | 2.36 | 0.00803 | 1.84 | 0.314 | 3.08 | 1.76 | 1.45 | 0.773 | 1.12 | 0.462 | 1.01 | 0.752 | 1.37 | 1.32 | 1.15 | 0.499 | 1.84 | 0.731 | 1.98
GCATATAGGTAAAACAAGGTGAAAGTCCGATTGT | 1.15 | 2.03 | -0.3 | 0.461 | -0.664 | 1.96 | 1.32 | 1.69 | 0.57 | 1.14 | 3.96 | 3.34 | 0.889 | 0.508 | 0.332 | 0.851 | -0.261 | 1.85 | -0.0924 | 0.432
CCTTACGGCTCAAGGTTATAGCACGGGTGGTACG | 0.272 | 0.347 | 0.117 | 0.126 | -0.259 | 0.445 | 0.607 | 0.552 | 0.388 | 0.076 | -0.441 | -0.312 | -1.23 | -0.222 | 0.358 | 0.204 | 0.404 | 0.389 | 0.282 | 0.562
GATACAGGGTCGAGGCCAGAGTACGCGTATTGAT | 0.882 | 0.531 | -0.581 | 0.3 | -1.21 | 1.99 | 1.21 | 0.874 | 0.198 | 0.515 | -0.175 | 0.711 | -0.769 | -0.92 | 0.109 | 0.68 | -0.735 | 1.37 | -0.498 | 1.91
